Legend:
Test in all cases: phenotypically active (imaging signature differs from DMSO and reproducible) at any of 0.3-9 uM (binary (1 = active, 0 = inactive)); higher = active
Settings in all cases: treatment time: 24 h
[1] = system: A549-ACTB-RAB5A
Method in brief: (§1)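 Cells from fifteen gene-edited reporter lines (A549, HepG2 and WPMY1) were treated for 24 h at 0.3, 1, 3 or 9 µM and imaged live, four wells per condition. Features were normalised per well to solvent control wells. A condition deviated if ≥3 of 4 wells passed the 95th percentile of control Euclidean distances and was reproducible if its median replicate Pearson correlation beat the 95th percentile of non-replicates; phenotypic activity needed both.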

[2] = system: A549-CANX-COX4
Method in brief: as §1

[3] = system: A549-GM130-SQSTM1
Method in brief: as §1

[4] = system: A549-TP53BP1-CLTA
Method in brief: as §1

[5] = system: A549-TUBA1B-RELA
Method in brief: as §1

[6] = system: HepG2-ACTB-RAB5A
Method in brief: as §1

[7] = system: HepG2-CANX-COX4
Method in brief: as §1

[8] = system: HepG2-GM130-SQSTM1
Method in brief: as §1

[9] = system: HepG2-TP53BP1-CLTA
Method in brief: as §1

[10] = system: HepG2-TUBA1B-RELA
Method in brief: as §1

[11] = system: WPMY1-ACTB-RAB5A
Method in brief: as §1

[12] = system: WPMY1-CANX-COX4
Method in brief: as §1

[13] = system: WPMY1-GM130-SQSTM1
Method in brief: as §1

[14] = system: WPMY1-TP53BP1-CLTA
Method in brief: as §1

[15] = system: WPMY1-TUBA1B-RELA
Method in brief: as §1

Measured: phenotypically active

FC(F)OC(F)C(F)(F)F (stereo not given) [desflurane]
inactive: [1] 0 | [2] 0 | [3] 0 | [4] 0 | [5] 0 | [6] 0 | [7] 0 | [8] 0 | [9] 0 | [10] 0 | [11] 0 | [12] 0 | [13] 0 | [14] 0 | [15] 0

CCOC(=O)Nc1ccc2c(c1)N(C(=O)CCN1CCOCC1)c1ccccc1S2 [moracizine]
inactive: [1] 0 | [2] 0 | [3] 0 | [4] 0 | [5] 0 | [6] 0 | [7] 0 | [8] 0 | [9] 0 | [10] 0 | [11] 0 | [12] 0 | [13] 0 | [14] 0 | [15] 0

C=C1C[C@@]23CCC4[C@@](C)(CCC[C@@]4(C)C(=O)O[C@@H]4O[C@H](CO)C(O)[C@H](O)C4O)C2CC[C@@]1(O[C@H]1O[C@H](CO)C(O)[C@H](O)[C@H]1O[C@@H]1O[C@H](CO)[C@@H](O)[C@H](O)[C@H]1O)C3 (stereo not given in full) [Stevioside]
inactive: [1] 0 | [2] 0 | [3] 0 | [4] 0 | [5] 0 | [6] 0 | [7] 0 | [8] 0 | [9] 0 | [10] 0 | [11] 0 | [12] 0 | [13] 0 | [14] 0 | [15] 0

CCCN(CCC)CCc1cccc2c1CC(=O)N2 [ropinirole]
inactive: [1] 0 | [2] 0 | [3] 0 | [4] 0 | [5] 0 | [6] 0 | [7] 0 | [8] 0 | [9] 0 | [10] 0 | [11] 0 | [12] 0 | [13] 0 | [14] 0 | [15] 0

Cc1occc(=O)c1O [3-hydroxy-2-methyl-4-pyrone]
inactive: [1] 0 | [2] 0 | [3] 0 | [4] 0 | [5] 0 | [6] 0 | [7] 0 | [8] 0 | [9] 0 | [10] 0 | [11] 0 | [12] 0 | [13] 0 | [14] 0 | [15] 0
